The values below come from PubChem BioAssay (Tox21).

Molecules are shown by their SMILES. A number with no mark means an inactive call. Inconclusive results are not listed. Activity calls are given as the source filed them. Unless noted, calls follow the shape of the dose curve; as a rule, active = well fitted curve in the direction sought with a large enough effect in the repeat runs; inconclusive = weak or mixed curves; inactive = no such curve, though single readings can be large; an effect the other way counts as inactive or inconclusive.

Assay [1] is described as follows: qHTS assay for small molecule agonists of the p53 signaling pathway (AID 651631; calls by dose curve; also: nearly all actives have a fitted effect of over 15% in size). The gist of the method: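 HCT-116 p53RE-bla reporter line, 16 h compound treatment at 37 °C, then fluorescence after 2 h with B/G FRET substrate.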
(In general: qHTS replaces the single test concentration by a dilution series.)

The nature of assay [2]: qHTS assay for small molecules that induce genotoxicity in human embryonic kidney cells expressing luciferase-tagged ATAD5 (AID 651632). Also: nearly all actives have a fitted effect of over 15% in size. In a few lines:
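Genotoxicity read-out via ATAD5-luciferase: HEK293T cells, 16 hr compound incubation at 37C, Amplite detection.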

Assay [3] can be described thus: qHTS assay for small molecule agonists of the p53 signaling pathway - cell viability (AID 651633; calls by dose curve;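 also: p53RE-bla HCT reporter cells with a stable beta-lactamase p53 reporter; series mostly up to about 83 µM; nearly all actives have a fitted effect of over 30% in size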). In a few lines: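 Viability counter-read: CellTiter-Glo luminescence (30 min, room temperature) in the same p53RE-bla plates. These plates had been exposed to compounds for 16 h at 37 C.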
Assay [4] is described as follows: qHTS assay for small molecule disruptors of the mitochondrial membrane potential - cell viability (AID 720634; calls by dose curve;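 also: human HepG2 liver cancer cells; series mostly up to about 83 µM; nearly all actives have a fitted effect of over 20% in size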). The gist of the method:
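Human hepatoma HepG2 cells were treated for 1 hr with test chemicals, then given m-MPI dye and CellTiter-Glo. Cell viability reflects luminescence proportional to cellular ATP.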

A short description of assay [5]: qHTS assay for small molecule disruptors of the mitochondrial membrane potential (AID 720635). Also: potency is read from the fitted curve at half-maximal effect. The gist of the method:
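Mitochondrial membrane potential tracked with Mito-MPS dye, red aggregates (ex 540/em 590 nm) against green monomers (ex 490/em 535 nm). Compound treatment 1 hr at 37C, dye 30 min in HepG2.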

Assay [6] in a line: qHTS assay to test for compound auto fluorescence at 590 nm (red) in HepG2 cells (AID 720674). The gist of the method: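 We screened compounds on adherent HepG2 cells, incubating them for an hour at 37 C in 5% CO2 before reading emission at 590 nm under 540 nm excitation; values reflect equivalence to Rose Bengal sodium fluorescence.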
A short description of assay [7]: qHTS assay to test for compound auto fluorescence at 535 nm (green) in HepG2 cells (AID 720675).
A short description of assay [8]: qHTS assay to test for compound auto fluorescence at 460 nm (blue) in HEK293 cells (AID 720678). In a few lines:
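HEK293 cells (2,000 per well, medium with 10% dialyzed FBS) attached for 4-5 hr at 37C, then received compound and stood overnight at 37C, 5% CO2. Blue fluorescence was read at Ex/Em 405/460 nm and expressed relative to triamterene.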

Assay [9] is described as follows: qHTS assay to test for compound auto fluorescence at 590 nm (red) in HEK293 cells (AID 720679). In a few lines:
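HEK293 cells (2,000/well, medium with 10% dialyzed FBS) attached for 4-5 hr at 37C, received 23 nL compound and were incubated overnight at 37C, 5% CO2. Red fluorescence was then read at 540/590nm Ex/Em, referenced to Rose Bengal sodium.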

Assay [10] in a line: qHTS assay to test for compound auto fluorescence at 535 nm (green) in HEK293 cells (AID 720680).
A short description of assay [11]: qHTS assay to test for compound auto fluorescence at 460 nm (blue) in HEK293 cell free culture (AID 720681). In a few lines:
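Blue fluorescence (Ex 405/Em 460 nm, triamterene-equivalent) was read immediately after pin transfer of compound or DMSO into medium (DMEM, 10% FBS) without cells.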

Assay [12] can be described thus: qHTS assay to test for compound auto fluorescence at 535 nm (green) in HEK293 cell free culture (AID 720682). In a few lines: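 Steps: dispense DMEM/10% FBS into empty wells; pin in compound or DMSO; measure fluorescence at 485/535 nm. Values are fluorescein equivalents.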
A short description of assay [13]: qHTS assay to test for compound auto fluorescence at 590 nm (red) in HEK293 cell free culture (AID 720683). In a few lines:
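Red-channel autofluorescence of compounds in culture medium (DMEM, 10% FBS), no cells, measured at 540/590 nm. Rose Bengal sodium is the reference fluorophore for equivalence.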

Assay [14] can be described thus: qHTS assay to test for compound auto fluorescence at 590 nm (red) in HepG2 cell free culture (AID 720684). In a few lines:
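Plate contents were MEM with 10% FBS plus test compound or DMSO, no cells. Fluorescence was recorded with 540 nm excitation and 590 nm emission.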

The nature of assay [15]: qHTS assay to test for compound auto fluorescence at 460 nm (blue) in HepG2 cell free culture (AID 720685). In a few lines:
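Compound (23 nL) or DMSO pinned into cell-free MEM with 10% FBS; blue fluorescence read at 405/460 nm excitation/emission, expressed as auto-fluorescence equivalency to triamterene.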

Assay [16] in a line: qHTS assay to test for compound auto fluorescence at 535 nm (green) in HepG2 cell free culture (AID 720686).
Assay [17] can be described thus: qHTS assay to test for compound auto fluorescence at 460 nm (blue) in HepG2 cells (AID 720687). In a few lines:
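Blue-channel autofluorescence (Ex/Em 405/460 nm, triamterene-equivalent) was measured after 1 hr compound exposure at 37 C, 5% CO2. Cells were HepG2, plated overnight at 37 C in MEM plus 10% FBS.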

In assay [18] the target is Glucocorticoid receptor (Homo sapiens) (UniProt P04150). The assay is described as follows: qHTS assay to identify small molecule agonists of the glucocorticoid receptor (GR) signaling pathway (AID 720691; active = well fitted activation curve with a large enough effect in the signal ratio in the repeat runs, not every such curve was filed as active; the % refers to the signal ratio). The gist of the method: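 Beta-lactamase reporter activity, read as fluorescence intensity, was measured in GR-bla HeLa cells exposed to compounds for 18 h at 37 C and then loaded with LiveBLAzer B/G FRET substrate for 2 h at room temperature.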
Sequence of Glucocorticoid receptor (Homo sapiens) (P04150 whole entry, looked up): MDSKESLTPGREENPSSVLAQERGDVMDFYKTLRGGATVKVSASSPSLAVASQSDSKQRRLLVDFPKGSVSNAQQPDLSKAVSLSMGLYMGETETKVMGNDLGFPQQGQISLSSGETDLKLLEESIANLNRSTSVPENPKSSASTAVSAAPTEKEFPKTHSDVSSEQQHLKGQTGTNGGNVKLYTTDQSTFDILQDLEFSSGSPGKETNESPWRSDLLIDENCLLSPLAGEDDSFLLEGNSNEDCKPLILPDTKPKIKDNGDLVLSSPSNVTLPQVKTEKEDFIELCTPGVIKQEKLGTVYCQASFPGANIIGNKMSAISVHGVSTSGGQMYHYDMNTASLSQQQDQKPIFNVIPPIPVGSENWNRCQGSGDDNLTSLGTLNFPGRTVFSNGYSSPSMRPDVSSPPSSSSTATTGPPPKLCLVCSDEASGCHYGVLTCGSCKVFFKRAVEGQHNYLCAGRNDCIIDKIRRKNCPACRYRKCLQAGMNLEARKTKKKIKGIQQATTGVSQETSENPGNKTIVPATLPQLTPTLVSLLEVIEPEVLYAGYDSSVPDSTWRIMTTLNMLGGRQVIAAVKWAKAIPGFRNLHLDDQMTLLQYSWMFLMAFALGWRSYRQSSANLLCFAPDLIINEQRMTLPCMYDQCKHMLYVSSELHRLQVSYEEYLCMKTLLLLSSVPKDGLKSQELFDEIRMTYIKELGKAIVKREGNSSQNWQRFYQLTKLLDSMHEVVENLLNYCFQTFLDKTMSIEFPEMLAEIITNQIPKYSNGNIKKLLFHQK

For assay [19] the target is unchanged. Kind of assay: qHTS assay to identify small molecule antagonists of the glucocorticoid receptor (GR) signaling pathway (AID 720692; active = well fitted inhibition curve with a large enough effect in the signal ratio in the repeat runs, not every such curve was filed as active; the % refers to the signal ratio). In a few lines: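 Fluorescence from cleaved LiveBLAzer B/G FRET substrate reports GRE-driven beta-lactamase in HeLa cells; compounds are tested against 5 nM dexamethasone (final) over 18 h at 37 C, substrate incubation 2 h at room temperature.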

The nature of assay [20]: qHTS assay for small molecules that induce genotoxicity in human embryonic kidney cells expressing luciferase-tagged ATAD5 - cell viability (AID 651634; calls by dose curve; also: nearly all actives have a fitted effect of over 25% in size). In a few lines:
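Live-cell protease activity (CellTiter-Fluor, fluorescence) indicates viability. HEK293T cells with luciferase-tagged ATAD5; 15.5 hr compound treatment at 37C.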
% is scaled to controls: 0 for no effect and ±100 for the full control effect.

With `CC(C)(O)c1ccc(CNC(=O)c2cccnc2Oc2ccc3nonc3c2)cc1`, the Potency result in assay [1], in assay [2], in assay [3], in assay [4], in assay [5] and in assay [8] was “inactive” throughout. Further, the Potency entry in [11], in [15], in assay [17], in assay [18] and in assay [19] was “inactive” throughout. For the same compound, the call in assay [6], in assay [7], in assay [9], in [10], in assay [12] and in assay [13] was inactive. Also, the compound was classed as inactive in assay [14] and in assay [16].

Regarding `Cc1cc(C)cc(N)c1`, the Potency result in assay [1], in assay [2], in [3], in assay [20], in assay [4] and in [5] was “inactive” throughout. The Potency result in assay [11], in assay [15], in assay [17], in assay [18] and in assay [19] was “inactive” throughout. The outcome in [7], in assay [9], in [10], in assay [12], in [13] and in [14] was inactive. The outcome in assay [16] was inactive.

Regarding `CCC(=O)OC`, the Potency result in [1], in assay [2], in [3], in assay [20], in assay [4] and in [8] was “inactive” each time. Moreover, the Potency result in assay [11], in assay [15], in assay [17], in assay [18] and in assay [19] was “inactive” throughout. Besides, the result in [6], in assay [7], in assay [9], in assay [13], in assay [14] and in [16] was inactive.

For the compound `Cc1cscn1`, the Potency result in assay [1], in assay [2], in assay [3], in assay [20], in [4] and in assay [8] was “inactive” throughout. Besides, the Potency entry in assay [11], in assay [15] and in assay [17] was “inactive” in each case. Further, the compound was called inactive in assay [6], in assay [7], in [9], in assay [10], in assay [13] and in assay [14]. Further, the compound was called inactive in [16].

`CC1(C)[C@@H](OC(=O)CCC(=O)O)CC[C@]2(C)[C@H]3C(=O)C=C4[C@@H]5C[C@@](C)(C(=O)O)CC[C@]5(C)CC[C@@]4(C)[C@]3(C)CC[C@@H]12`: the Potency entry in assay [1], in [2], in assay [3], in assay [4], in assay [5] and in assay [18] was “inactive” each time. For the same compound, in assay [19], the Potency entry is “inactive”. In addition, the fluorescence, relative to Rose Bengal in [6] was -0.342% [at 18.6 µM]. Also, the figures for the fluorescence, % of fluorescein control in assay [7] and in assay [16] were -0.0594% [at 18.6 µM] and 0.0091% [at 18.6 µM], respectively. In assay [8], the fluorescence, % of triamterene was 0.0377% [at 18.6 µM]. Also, the fluorescence, % of fluorescent control in [9] was 0.163% [at 18.6 µM]; in assay [11], -0.141% [at 18.6 µM]; in [13] it was 0.073% [at 18.6 µM]; in assay [15], 0.0251% [at 18.6 µM]; in [17] it was -0.0128% [at 18.6 µM]. Moreover, the fluorescence, % of fluorescein in assay [10] is -0.0149% [at 18.6 µM]. In addition, the activity change in [12] is -0.0002% [at 18.6 µM]. Also, in assay [14], the fluorescence, % of Rose Bengal is 0.105% [at 18.6 µM].

`CCC(OCCCOC)OC(C)=O` (stereo not drawn): the Potency result in [1], in [2], in [3], in assay [20], in assay [4] and in assay [8] was “inactive” in each case. The Potency result in [11], in [15], in assay [17], in assay [18] and in assay [19] was “inactive” in each case. For the same compound, the result in assay [6], in assay [7], in assay [9], in [10], in [12] and in [13] was inactive. In addition, the compound was classed as inactive in assay [14] and in assay [16].

Turning to `O=C1c2ccccc2C(=O)c2c(O)c(O)cc(O)c21`, the Potency entry in assay [1], in assay [2], in assay [3], in assay [4], in [8] and in assay [11] was “inactive” throughout. The Potency entry in assay [17] and in assay [18] was “inactive” in each case. Also, the Potency in assay [5] is 27.3 µM (active). Also, the result in assay [6], in [7], in [9], in assay [12], in assay [14] and in assay [16] was inactive.
